# In PubChem BioAssay AID1159580 (chemical genetic matrix, 2015):
# Several values for one entry are separate records, joined by “and”; a condition that tells them apart may be missing. Equal entries are not always repeated. The whole screen tested about 5,500 compounds, of which about 2,000 (36%) were called active. About 18% were inconclusive and are not listed. Cut-off read from the data, not from the text of the source: active = normalized growth mostly below about 0.91 (no sharp cut-off); inconclusive = no clear call, values can overlap the other calls; inactive = mostly above about 0.92. The list shows a part of the results.
# Assay: chemical genetic growth profiling, strain panel (AID 1159580);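 note: tested at 20 µM; growth read once vehicle control cultures reached saturation at 30 °C; 1 = growth at the plate median or of vehicle wells; lower values mean less growth of the strain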
# Conditions: S. cerevisiae deletion strains, growth OD
# [1] = locus YAL013W, strain DEP1, stronger effect = lower value
# [2] = locus YDR150W, strain NUM1, stronger effect = lower value
# [3] = locus YGR078C, strain PAC10, stronger effect = lower value
# [4] = locus YMR263W, strain SAP30, stronger effect = lower value
# [5] = locus YPL055C, strain LGE1, stronger effect = lower value
# [6] = locus YPL241C, strain CIN2, stronger effect = lower value
# [7] = locus YBR229C, strain ROT2, stronger effect = lower value
# [8] = locus YDL101C, strain DUN1, stronger effect = lower value
# [9] = locus YEL061C, strain CIN8, stronger effect = lower value
# [10] = locus YHR030C, strain SLT2, stronger effect = lower value
# [11] = locus YHR087W, strain rtc3, stronger effect = lower value
# [12] = locus YJR043C, strain POL32, stronger effect = lower value
# [13] = locus YJR075W, strain HOC1, stronger effect = lower value
# [14] = locus YLR039C, strain RIC1, stronger effect = lower value
# [15] = locus YLR058C, strain SHM2 (second series), stronger effect = lower value
# [16] = locus YLR085C, strain ARP6, stronger effect = lower value
# [17] = locus YLR262C, strain YPT6, stronger effect = lower value
# [18] = locus YML094W, strain GIM5, stronger effect = lower value
# [19] = locus YMR219W, strain ESC1, stronger effect = lower value
# [20] = locus YNL153C, strain GIM3, stronger effect = lower value
# [21] = locus YNL298W, strain CLA4 (second series), stronger effect = lower value
# [22] = locus YNL322C, strain KRE1, stronger effect = lower value
# [23] = locus YNR030W, strain Alg12, stronger effect = lower value
# [24] = locus YPR135W, strain CTF4, stronger effect = lower value
structure (smiles),measurement,setting,value
CNC(CC(=O)O)C(=O)O (configuration not stated),normalized growth,[1],1.02 (inactive)
same,normalized growth,"locus YAL040C, strain CLN3, stronger effect = lower value",1.02 (inactive)
same,normalized growth,"locus YCL061C, strain MRC1 (second series), stronger effect = lower value",1.02 (inactive)
same,normalized growth,[2],1.03 (inactive)
same,normalized growth,"locus YDR363W, strain ESC2, stronger effect = lower value",1 (inactive)
same,normalized growth,"locus YER002W, strain NOP16, stronger effect = lower value",1 (inactive)
same,normalized growth,[3],1.02 (inactive)
same,normalized growth,[4],1.01 (inactive)
same,normalized growth,"locus YMR307W, strain GAS1, stronger effect = lower value",1.02 (inactive)
same,normalized growth,"locus YNL175C, strain NOP13, stronger effect = lower value",1.01 (inactive)
same,normalized growth,"locus YNL197C, strain WHI3, stronger effect = lower value",1 (inactive)
same,normalized growth,"locus YNL224C, strain SQS1, stronger effect = lower value",1.01 (inactive)
same,normalized growth,"locus YOR083W, strain WHI5 (second series), stronger effect = lower value",1.05 (inactive)
same,normalized growth,[5],1.02 (inactive)
same,normalized growth,[6],1.03 (inactive)
CCOC(=O)c1c(N=Cc2cc(Br)c(Br)cc2O)sc2c1CCCC2,normalized growth,[1],0.131 (active)
same,normalized growth,"locus YAR019C, strain CDC15, stronger effect = lower value",0.975 (inactive)
same,normalized growth,"locus YBL105C, strain PKC1, stronger effect = lower value",0.97 (inactive)
same,normalized growth,"locus YBR135W, strain CKS1, stronger effect = lower value",0.968 (inactive)
same,normalized growth,"locus YBR136W, strain MEC1, stronger effect = lower value",0.97 (inactive)
same,normalized growth,"locus YBR160W, strain CDC28, stronger effect = lower value",0.976 (inactive)
same,normalized growth,[7],0.542 (active)
same,normalized growth,"locus YDL017W, strain CDC7, stronger effect = lower value",0.976 (inactive)
same,normalized growth,"locus YDL028C, strain MPS1, stronger effect = lower value",0.956 (inactive)
same,normalized growth,[8],0.963 (inactive) and 0.697 (active)
same,normalized growth,"locus YDL108W, strain KIN28, stronger effect = lower value",0.959 (inactive)
same,normalized growth,"locus YDL132W, strain cdc53, stronger effect = lower value",0.964 (inactive)
same,normalized growth,"locus YDL214C, strain PRR2, stronger effect = lower value",0.667 (active)
same,normalized growth,"locus YDR052C, strain DBF4, stronger effect = lower value",0.971 (inactive)
same,normalized growth,"locus YDR054C, strain cdc34, stronger effect = lower value",0.97 (inactive)
same,normalized growth,"locus YDR226W, strain ADK1, stronger effect = lower value",0.975 (inactive)
same,normalized growth,"locus YDR477W, strain SNF1, stronger effect = lower value",0.595 (active)
same,normalized growth,[9],0.265 (active)
same,normalized growth,"locus YER123W, strain YCK3, stronger effect = lower value",0.541 (active)
same,normalized growth,"locus YER133W, strain GLC7, stronger effect = lower value",0.696 (active)
same,normalized growth,"locus YFL009W, strain cdc4, stronger effect = lower value",0.983 (inactive)
same,normalized growth,"locus YFL029C, strain CAK1, stronger effect = lower value",0.977 (inactive)
same,normalized growth,"locus YFR003C, strain YPI1, stronger effect = lower value",0.961 (inactive)
same,normalized growth,"locus YFR019W, strain FAB1, stronger effect = lower value",0.804 (inactive)
same,normalized growth,"locus YFR028C, strain CDC14, stronger effect = lower value",0.982 (inactive)
same,normalized growth,"locus YGR040W, strain KSS1, stronger effect = lower value",0.612 (active)
same,normalized growth,"locus YGR052W, strain FMP48, stronger effect = lower value",0.45 (active)
same,normalized growth,[3],0.241 (active)
same,normalized growth,"locus YGR092W, strain DBF2, stronger effect = lower value",0.173 (active)
same,normalized growth,"locus YGR229C, strain SMI1, stronger effect = lower value",0.969 (inactive)
same,normalized growth,[10],0.211 (active) and 0.239 (active)
same,normalized growth,"locus YHR079C, strain IRE1, stronger effect = lower value",0.262 (active)
same,normalized growth,"locus YHR082C, strain KSP1, stronger effect = lower value",0.368 (active)
same,normalized growth,[11],0.554 (active)
same,normalized growth,"locus YHR205W, strain SCH9, stronger effect = lower value",0.458 (active)
same,normalized growth,"locus YIL147C, strain SLN1, stronger effect = lower value",0.96 (inactive)
same,normalized growth,"locus YJL095W, strain BCK1, stronger effect = lower value",0.314 (active)
same,normalized growth,"locus YJL128C, strain PBS2, stronger effect = lower value",0.959 (inactive)
same,normalized growth,"locus YJL157C, strain FAR1, stronger effect = lower value",0.589 (active)
same,normalized growth,"locus YJR016C, strain ILV3, stronger effect = lower value",0.968 (inactive)
same,normalized growth,[12],0.318 (active)
same,normalized growth,"locus YJR066W, strain TOR1 (second series), stronger effect = lower value",0.724 (inactive)
same,normalized growth,"locus YJR066W, strain TOR1, stronger effect = lower value",0.38 (active)
same,normalized growth,[13],0.769 (active)
same,normalized growth,"locus YKL048C, strain ELM1, stronger effect = lower value",0.629 (active)
same,normalized growth,"locus YKL067W, strain YNK1, stronger effect = lower value",0.674 (active)
same,normalized growth,"locus YKL101W, strain HSL1, stronger effect = lower value",0.555 (active)
same,normalized growth,"locus YKL193C, strain SDS22, stronger effect = lower value",0.964 (inactive)
same,normalized growth,"locus YKL203C, strain TOR2, stronger effect = lower value",0.614 (active)
same,normalized growth,[14],0.164 (active)
same,normalized growth,[15],0.916 (active)
same,normalized growth,[16],0.118 (active)
same,normalized growth,"locus YLR113W, strain HOG1, stronger effect = lower value",0.475 (active)
same,normalized growth,"locus YLR133W, strain CKI1, stronger effect = lower value",0.608 (active)
same,normalized growth,[17],0.17 (active)
same,normalized growth,"locus YLR403W, strain SFP1, stronger effect = lower value",0.525 (active)
same,normalized growth,"locus YML070W, strain DAK1, stronger effect = lower value",0.576 (active)
same,normalized growth,[18],0.442 (active)
same,normalized growth,"locus YMR001C, strain CDC5, stronger effect = lower value",0.975 (inactive)
same,normalized growth,"locus YMR205C, strain PFK2 (second series), stronger effect = lower value",0.635 (active)
same,normalized growth,[19],0.83 (active)
same,normalized growth,[4],0.162 (active)
same,normalized growth,"locus YMR277W, strain FCP1, stronger effect = lower value",0.968 (inactive)
same,normalized growth,"locus YNL006W, strain LST8, stronger effect = lower value",0.976 (inactive)
same,normalized growth,"locus YNL020C, strain ARK1, stronger effect = lower value",0.51 (active)
same,normalized growth,[20],0.511 (active)
same,normalized growth,"locus YNL161W, strain CBK1, stronger effect = lower value",0.981 (inactive)
same,normalized growth,"locus YNL183C, strain NPR1, stronger effect = lower value",0.468 (active)
same,normalized growth,"locus YNL207W, strain RIO2, stronger effect = lower value",0.969 (inactive)
same,normalized growth,"locus YNL222W, strain SSU72, stronger effect = lower value",0.974 (inactive)
same,normalized growth,[21],0.652 (active)
same,normalized growth,"locus YNL307C, strain MCK1 (second series), stronger effect = lower value",0.314 (active)
same,normalized growth,[22],0.714 (active)
same,normalized growth,[23],0.533 (active)
same,normalized growth,"locus YOL006C, strain TOP1, stronger effect = lower value",0.209 (active)
same,normalized growth,"locus YOL078W, strain AVO1, stronger effect = lower value",0.967 (inactive)
same,normalized growth,"locus YOL136C, strain PFK27, stronger effect = lower value",0.577 (active)
same,normalized growth,"locus YOR061W, strain CKA2, stronger effect = lower value",0.383 (active)
same,normalized growth,"locus YOR119C, strain RIO1, stronger effect = lower value",0.63 (active)
same,normalized growth,"locus YOR231W, strain MKK1, stronger effect = lower value",0.335 (active)
same,normalized growth,"locus YOR329C, strain SCD5, stronger effect = lower value",0.974 (inactive)
same,normalized growth,"locus YPL031C, strain PHO85, stronger effect = lower value",0.561 (active)
same,normalized growth,[5],0.113 (active)
same,normalized growth,"locus YPL153C, strain RAD53, stronger effect = lower value",0.511 (active)
same,normalized growth,"locus YPL204W, strain HRR25, stronger effect = lower value",0.575 (active)
same,normalized growth,"locus YPL209C, strain IPL1, stronger effect = lower value",0.975 (inactive)
same,normalized growth,[6],0.558 (active)
same,normalized growth,"locus YPL256C, strain CLN2, stronger effect = lower value",0.458 (active)
same,normalized growth,"locus YPR025C, strain CCL1, stronger effect = lower value",0.981 (inactive)
same,normalized growth,"locus YPR106W, strain ISR1, stronger effect = lower value",0.968 (inactive)
same,normalized growth,"locus YPR111W, strain DBF20, stronger effect = lower value",0.964 (inactive)
same,normalized growth,[24],0.635 (active)
same,normalized growth,"strain NNK1, stronger effect = lower value",0.96 (inactive)
same,normalized growth,"strain TSCII, stronger effect = lower value",0.971 (inactive)
CCOC(=O)CC(=O)Nc1scc(C)c1C(=O)OCC,normalized growth,[1],0.988 (inactive)
same,normalized growth,[7],0.977 (inactive)
same,normalized growth,[8],0.97 (inactive)
same,normalized growth,"locus YDL134C, strain PPH21, stronger effect = lower value",0.923 (inactive)
same,normalized growth,[2],0.995 (inactive)
same,normalized growth,[9],0.943 (inactive)
same,normalized growth,[3],0.947 (inactive)
same,normalized growth,[10],0.906 (inactive)
same,normalized growth,[11],0.924 (inactive)
same,normalized growth,"locus YJL187C, strain SWE1, stronger effect = lower value",0.958 (inactive)
same,normalized growth,[12],0.979 (inactive)
same,normalized growth,[13],0.951 (inactive)
same,normalized growth,"locus YKL190W, strain CNB1, stronger effect = lower value",0.97 (inactive)
same,normalized growth,[14],0.987 (inactive)
same,normalized growth,[15],0.98 (inactive)
same,normalized growth,[16],0.872 (inactive)
same,normalized growth,[17],0.994 (inactive)
same,normalized growth,[18],0.933 (inactive)
same,normalized growth,[19],0.968 (inactive)
same,normalized growth,[4],0.984 (inactive)
same,normalized growth,"locus YNL128W, strain TEP1, stronger effect = lower value",0.98 (inactive)
same,normalized growth,[20],0.969 (inactive)
same,normalized growth,[21],0.934 (inactive)
same,normalized growth,[22],0.957 (inactive)
same,normalized growth,[23],0.924 (inactive)
same,normalized growth,[5],0.968 (inactive)
same,normalized growth,[6],0.936 (inactive)
same,normalized growth,[24],1.14 (inactive)
